Only some compounds are listed: those with a hit (about 3.9% of all), similar ones and a draw of the others.
CF NFkB inh: inhibitors of cystic fibrosis induced NF-kB. KKLEB NF-kB-GFP reporter, PAF-induced, GFP fluorescence overnight. inhibition, % at 5 µM. 0.86% of 360,000 active. AID 588850;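 active means at least 50% inhibition at 5 µM, scaled per plate between neutral and stimulator controls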;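 further: PAF is a Pseudomonas aeruginosa culture filtrate used as stimulus; plate controls were PAF-stimulated DMSO wells for no effect and unstimulated DMSO wells for full effect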
TROY signal inh: blocks TROY-dependent signaling in reporter cells; Q293 LMP1-TROYcd NF-kB luciferase reporter, 4 h; inhibition, % at 10 µM; 0.98% of 360,000 active; AID 1347056;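 active means compounds whose plate-normalised and pattern-corrected inhibition of the luciferase reporter signal at the single screening dose is 50% or more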
KKLEB cytotox: counter-screen for CF NF-kB inhibitors: cytotoxicity | AID 602141 | activity change (cytotoxicity), % at 5 µM | KKLEB CF airway cells viability, ATPlite luminescence, overnight; active compounds read low; cells stimulated with P. aeruginosa culture filtrate | 0.36% of 360,000 active;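 active means corrected activity change at or below -50% at 5 µM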
HIF-2a block: blocks HIF-2a reporter activity; inhibition, % at 18.8 µM; 786-0 RCC cells HIF-2a reporter, luciferase luminescence, overnight; 0.72% of 360,000 active; AID 624352;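 active means inhibition of the luminescence signal of 40% or more relative to plate controls, in a single-dose primary screen at 18.75 µM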
TWEAK-Fn14 inh: blocks TWEAK-Fn14 interaction in a reporter cell assay; TWEAK-stimulated Fn14 reporter cells, luciferase luminescence, 8 h; inhibition, % at 10 µM; 2% of 360,000 active; AID 1159606; in the data active means inhibition above about 50%
Peg3 promoter: inhibitors of Peg3 promoter; HeLa PEG-Prom luciferase reporter, luminescence, overnight; inhibition, % at 20 µM; 1.7% of 360,000 active; AID 588405;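 active means inhibition of at least 50% at 20 µM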
CF NFkB conf: CF NF-kB inhibition confirmation, single concentration; shares compounds with CF NFkB inh; KKLEB CF airway cells, PAF-induced NF-kB-GFP fluorescence, overnight; inhibition, % at 5 µM; 64% of 1,300 active; in the data active means inhibition above about 40%;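 further: stimulus PAF is a Pseudomonas aeruginosa filtrate and not platelet activating factor; plate controls were DMSO wells with stimulus for no effect and unstimulated DMSO wells for full effect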
Starred values were filed as active, the others as inactive.

What do the screens show for `Cc1ccc(CNc2ncnc3ccc(-c4ccc(CO)o4)cc23)o1`?
CF NFkB inh: 53.2*; TROY signal inh: -8.2; KKLEB cytotox: -33.6; HIF-2a block: 33.9; TWEAK-Fn14 inh: 0.1; Peg3 promoter: 27.8; CF NFkB conf: 81.0*

What do the screens show for `C=C1C(=O)[C@]23C[C@H]1CCC2[C@]1(C)C(=O)CC[C@@](C)(C(=O)O)C1C[C@@H]3O` (some centres not stated)?
CF NFkB inh: 70.7*; TROY signal inh: 20.1; KKLEB cytotox: -13.2; HIF-2a block: 13.3; TWEAK-Fn14 inh: 72.2*; Peg3 promoter: 61.1*; CF NFkB conf: 85.8*

What do the screens show for `COc1cc2cncc(Cc3ccc(Cl)cc3)c2cc1OC`?
CF NFkB inh: 72.5*; TROY signal inh: 58.0*; KKLEB cytotox: -14.2; HIF-2a block: 8.8; TWEAK-Fn14 inh: 75.4*; Peg3 promoter: 6.0; CF NFkB conf: 87.0*

How did Cc1[nH]nc2nc(SCC(=O)NCCC3=CCCCC3)n(-c3ccc(Br)cc3)c(=N)c12 do in these assays?
CF NFkB inh: 63.2*; TROY signal inh: 18.3; KKLEB cytotox: -34.5; HIF-2a block: -11.6; TWEAK-Fn14 inh: -7.5; Peg3 promoter: 47.5; CF NFkB conf: 60.5*

How did O=C(NCCc1ccccc1)c1coc(=O)c(Br)c1 do in these assays?
CF NFkB inh: 69.0*; TROY signal inh: 6.8; KKLEB cytotox: 4.3; HIF-2a block: 8.9; TWEAK-Fn14 inh: 78.3*; Peg3 promoter: 106.8*; CF NFkB conf: 75.7*

Results for COc1cccc(NC(=O)Nc2nnc(CC(=O)Nc3ccccc3)s2)c1 ?
CF NFkB inh: 57.2*; TROY signal inh: 30.0; KKLEB cytotox: -2.9; HIF-2a block: 10.4; TWEAK-Fn14 inh: 50.6*; Peg3 promoter: -9.9; CF NFkB conf: 72.5*

What do the screens show for `COc1ccc(-c2c(C)[nH]n3c(=O)c(Cc4ccccc4)c(C)nc23)cc1OC`?
CF NFkB inh: -14.4; TROY signal inh: 4.6; KKLEB cytotox: -1.4; HIF-2a block: 33.1; TWEAK-Fn14 inh: 2.2; Peg3 promoter: 23.9

Results for COc1ccc(-c2nc3ccccc3c(=O)n2-c2c(C)n(C)n(-c3ccccc3)c2=O)cc1 ?
CF NFkB inh: -11.2; TROY signal inh: 7.8; KKLEB cytotox: 6.5; HIF-2a block: 5.7; TWEAK-Fn14 inh: 19.5; Peg3 promoter: 13.8

Results for CCCCCCc1cc2cc(S(=O)(=O)c3ccc(F)cc3)c(=O)oc2cc1O ?
CF NFkB inh: 51.2*; TROY signal inh: 50.9*; KKLEB cytotox: -36.2; HIF-2a block: 5.0; TWEAK-Fn14 inh: 22.4; Peg3 promoter: 42.7; CF NFkB conf: 77.7*

How did CCOC(=O)c1ccc(N=c2sc(C(=O)OC)cc(=O)n2CCCN2CCOCC2)cc1 do in these assays?
CF NFkB inh: 12.7; TROY signal inh: 8.2; KKLEB cytotox: -17.7; HIF-2a block: 9.4; TWEAK-Fn14 inh: 22.5; Peg3 promoter: 2.7

Results for O=C(Cc1cccs1)Nc1ccc(S(=O)(=O)N2CCCCC2)cc1 ?
CF NFkB inh: 5.7; TROY signal inh: 5.3; KKLEB cytotox: 4.0; HIF-2a block: 19.6; TWEAK-Fn14 inh: 12.7; Peg3 promoter: 5.2

Results for CCCN(CCC)CC(O)Cn1cc(/C=C/C(=O)c2ccccc2)c2ccccc21 (configuration not stated) ?
CF NFkB inh: 17.1; TROY signal inh: -12.3; KKLEB cytotox: -14.6; HIF-2a block: -5.7; TWEAK-Fn14 inh: 4.0; Peg3 promoter: -6.7

What do the screens show for `NC1=NC[C@H](c2ccccc2)N1CC1CCCCC1`?
CF NFkB inh: 3.7; TROY signal inh: 6.5; KKLEB cytotox: -13.5; HIF-2a block: 4.7; TWEAK-Fn14 inh: 9.4; Peg3 promoter: -8.5

Results for Cc1nc(-c2cccc(NC(=O)Cc3ccccc3)c2)cs1 ?
CF NFkB inh: 20.4; TROY signal inh: -39.8; KKLEB cytotox: -1.2; HIF-2a block: -106.9; TWEAK-Fn14 inh: -19.6; Peg3 promoter: -73.5

Results for COc1ccc(S(=O)(=O)N2c3ccc(F)cc3CCC2C)cc1 (configuration not stated) ?
CF NFkB inh: 50.0*; TROY signal inh: 16.6; KKLEB cytotox: -5.1; HIF-2a block: 20.2; TWEAK-Fn14 inh: -4.9; Peg3 promoter: 8.0; CF NFkB conf: 83.3*

Results for CCS(=O)(=O)CCSc1nc2ccccc2s1 ?
CF NFkB inh: -6.8; TROY signal inh: -1.9; KKLEB cytotox: -4.3; HIF-2a block: -9.1; TWEAK-Fn14 inh: -8.1; Peg3 promoter: 3.0

Results for O=C(Nc1ccc(F)cc1)Nc1nnc(COc2ccccc2F)s1 ?
CF NFkB inh: 58.3*; TROY signal inh: 56.6*; KKLEB cytotox: -24.4; HIF-2a block: -1.9; TWEAK-Fn14 inh: 21.2; Peg3 promoter: 45.4; CF NFkB conf: 43.9*
